Assay results taken from PubChem BioAssay.
Measured potencies and affinities stand elsewhere. Records with an inconclusive call do not appear. Activity calls are given as the source filed them. Unless noted, the rule behind the calls is not given here.

What was measured:
[1] = cytotoxicity in PAX8-dependent RMG-1 cells, dose response, cell-based, cherry-pick (AID 687029;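 active = signal drop whose fitted half-maximal concentration is at most twice the top valid dose, in every test run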;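 note: cells exposed to compound for 96 hours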); settings: RMG-1 viability, CellTiterGlo ATP luminescence, 96 h; series mostly up to 35 µM
[2] = cytotoxicity in IOSE-T80 ovarian epithelial cells, dose response, selectivity assay for PAX8 inhibitor project, cell-based, cherry-pick (AID 687032;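 active = fitted half-maximal concentration for viability loss no higher than twice the top valid dose, in every repeat run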;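 note: cells exposed to compound for 96 h before reading; 0% = neutral control wells and -100% = 2 µM mitoxantrone kill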); settings: CellTiterGlo ATP luminescence, 96 h; series mostly up to 35 µM
[3] = inhibitors of CMV-promoter luciferase reporter, dose response, counter-screen for Pax8 inhibitor project, cell-based, HEK293, luminescence, dry powder (AID 743020;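 active = signal-lowering compounds whose fitted half-maximal concentration is at or below twice the top tested dose in every run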;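 note: HEK293 cells stably expressing the CMV luciferase reporter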); settings: SteadyGlo luminescence, 24 h; series mostly up to 35 µM
[4] = non-specific cell cytotoxicity, dose response, cytotoxicity control for PAX8 inhibitor project, plate reader, dry powder samples (AID 743021); settings: cell line, non-specific cytotoxicity counter-screen; series mostly up to 35 µM
[5] = IGROV1 ovarian cancer cell cytotoxicity, dose response, PAX8 inhibitor project, plate reader, dry powder samples (AID 743043); settings: series mostly up to 35 µM;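 note: more negative means fewer viable cells or more cytotoxicity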
[6] = NIH:OVCAR-3 ovarian cancer cell cytotoxicity, dose response, PAX8 inhibitor project, plate reader, dry powder samples (AID 743044); settings: NIH:OVCAR-3 ovarian cancer cell viability
[7] = IOSE-T80 ovarian epithelial cell cytotoxicity, dose response, cytotoxicity control for PAX8 inhibitor project, plate reader, dry powder samples (AID 743045); settings: IOSE-T80 ovarian epithelial cells; series mostly up to 35 µM;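 note: 0% = neutral control median and -100% = positive control median; more negative values mean more cell killing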
[8] = A2780 ovarian cancer cell cytotoxicity, dose response, cytotoxicity control, plate reader, dry powder samples (AID 743046); settings: series mostly up to 35 µM;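 note: 0% = neutral control wells and -100% = cytotoxic reference compound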
[9] = cytotoxicity in OVCAR8 ovarian cancer cells, dose response, PAX8 project, cell-based, plate reader, dry powder samples (AID 743197); settings: series mostly up to 35 µM
[10] = max activity: at 35 µM, stronger effect = lower value unless noted, series mostly up to 50 µM

Measured: max activity

COc1cccc(S(=O)(=O)N(C)C[C@H]2OCc3ccccc3-c3c(n(C)c4ccccc34)C(=O)N([C@H](C)CO)C[C@H]2C)c1
inactive: [1] | [2] | [3] | [4] | [5] | [6]; [10] 28.2% [at 2.1 µM, stronger effect = lower value] | [7]

C[C@@H]1CCCCO[C@@H](CN(C)Cc2ccncc2)[C@H](C)CN([C@H](C)CO)C(=O)c2cc(NC(=O)Nc3ccc(C(F)(F)F)cc3)ccc2O1
inactive: [1] | [2] | [3] | [4] | [5] | [6]; [10] 17.2% [at 4.2 µM, stronger effect = lower value] | [7] | [8]

Nc1ncnc2c(C3OC(CO)C(O)C3O)scc12 (stereo not given)
inactive: [1] | [2] | [3] | [4]

C[C@H]1CCCCO[C@H](CN(C)C(=O)Nc2ccc(F)cc2)[C@@H](C)CN([C@@H](C)CO)C(=O)c2cc(NC(=O)Nc3ccc(C(F)(F)F)cc3)ccc2O1
inactive: [1] | [2] | [3] | [4] | [5] | [6]; [10] 8.44% [at 16 µM, stronger effect = lower value] | [7] | [8]

C[C@@H]1CN([C@H](C)CO)C(=O)c2cc(NC(=O)Nc3ccc(F)cc3)ccc2O[C@@H](C)CCCCO[C@H]1CN(C)S(=O)(=O)c1ccc(Cl)cc1
inactive: [1] | [2] | [3] | [4] | [5] | [6]; [10] -22.1% [at 16 µM, stronger effect = lower value] | [7]

COc1ccc(NC(=O)Nc2ccc3c(c2)C(=O)N([C@H](C)CO)C[C@@H](C)[C@@H](CN(C)C(=O)Cc2ccccc2)OCCCC[C@H](C)O3)cc1
inactive: [1] | [2] | [3] | [4] | [5] | [6]; [10] -34.5% | [7]

C[C@@H]1CN([C@H](C)CO)C(=O)c2c(c3ccccc3n2C)-c2ccccc2CO[C@@H]1CN(C)S(=O)(=O)c1ccc(C(F)(F)F)cc1
inactive: [1] | [2] | [3] | [4] | [5] | [6]; [10] -18.1% [at 16 µM, stronger effect = lower value] | [7] | [8]

CN1C(=O)c2cc(NC(=O)c3cccc(Cl)c3)ccc2OC[C@@H]2O[C@H](CC(=O)NC3CCCCC3)CC[C@@H]21
inactive: [1] | [2] | [3] | [4] | [5] | [6]; [10] -25.7% | [7]

C[C@H](CO)N1C[C@H](C)[C@@H](CN(C)Cc2ccc(Cl)c(Cl)c2)OCCCC[C@H](C)Oc2ccc(NS(=O)(=O)c3ccc(Cl)cc3)cc2C1=O
inactive: [1] | [2] | [3] | [4] | [5] | [6]; [10] -25.3% | [7]

Cc1ccc(S(=O)(=O)Nc2ccc3c(c2)C(=O)N([C@H](C)CO)C[C@@H](C)[C@H](CN(C)S(=O)(=O)c2ccccc2)OCCCC[C@H](C)O3)cc1
inactive: [1] | [2] | [3] | [4] | [5] | [6]; [10] -31.1% | [7]

COc1ccccc1C#Cc1ccc([C@@H]2[C@@H](C#N)N(C(=O)C3CCCCC3)[C@H]2CO)cc1
inactive: [1] | [2] | [3] | [4] | [5] | [6]; [10] 26.7% [at 30 µM, stronger effect = lower value] | [6]; [10] | [7] | [8] | [9]

COc1cccc(S(=O)(=O)N(C)C[C@@H]2OCc3ccccc3-c3c(n(C)c4ccccc34)C(=O)N([C@@H](C)CO)C[C@@H]2C)c1
inactive: [1] | [2] | [3] | [4] | [5] | [6]; [10] 23.2% [at 2.1 µM, stronger effect = lower value] | [7] | [8]

C[C@@H]1CCCCO[C@@H](CN(C)Cc2ccccc2)[C@@H](C)CN([C@@H](C)CO)C(=O)c2cc(NS(=O)(=O)c3ccc(Cl)cc3)ccc2O1
inactive: [1] | [2] | [3] | [4] | [5] | [6]; [10] 29.1% [at 0.26 µM, stronger effect = lower value] | [7]

C[C@H](CO)N1C[C@H](C)[C@H](CN(C)S(=O)(=O)c2ccc(F)cc2)OCCCC[C@H](C)Oc2ccc(NC(=O)Nc3ccc(F)cc3)cc2C1=O
inactive: [1] | [2] | [3] | [4] | [5] | [6]; [10] -19% [at 16 µM, stronger effect = lower value] | [7] | [8]

COc1ccc2c(c1)C(C)=CC(C)(C)N2S(=O)(=O)c1ccc(Br)cc1
inactive: [1] | [2] | [3] | [4] | [5]

O=C(C[C@@H]1CC[C@H]2[C@@H](COC[C@H](O)CN2C(=O)Nc2ccc(Cl)c(Cl)c2)O1)NCc1ccc(Cl)cc1
inactive: [1] | [2] | [3] | [4] | [5] | [6]; [10] -36.1% | [7]

O=C(Nc1ccc(C(F)(F)F)cc1)N1C[C@@H]2N[C@H](C1)C2c1ccc(-c2cccc(F)c2)cc1 (stereo not given in full)
inactive: [1] | [2] | [3] | [4] | [5] | [6]; at 8 µM, stronger effect = lower value -9.78% | [6]; at 35 µM, stronger effect = lower value -0.968% | [7] | [8] | [9]

O=C(C[C@@H]1C[C@@H]2c3cc(NS(=O)(=O)c4ccc(F)cc4)ccc3O[C@@H]2[C@@H](CO)O1)NCc1ccc(-c2ccccc2)cc1
inactive: [1] | [2] | [3] | [4] | [5] | [6]; [10] -23.3% [at 16 µM, stronger effect = lower value] | [7]

O=C(NC1CC1)c1ccc2c(c1)C1C3CCC(C3)C1C(c1ccccc1)N2 (stereo not given)
inactive: [1] | [2] | [3] | [4]

C[C@@H]1CN([C@H](C)CO)C(=O)c2cc(NC(=O)CCCCCC(=O)Nc3ccccc3N)ccc2O[C@@H](C)CCCCO[C@H]1CN(C)Cc1ccc(Cl)c(Cl)c1
inactive: [1] | [2] | [3] | [4] | [5] | [6]; [10] -28.2% | [7] | [8]

C[C@@H]1CN([C@@H](C)CO)C(=O)c2cc(NC(=O)Nc3ccc(C(F)(F)F)cc3)ccc2O[C@@H](C)CCCCO[C@H]1CN(C)C(=O)c1ccccc1
inactive: [1] | [2] | [3] | [4] | [5] | [6]; [10] 12.6% [at 0.26 µM, stronger effect = lower value] | [7]

O=C(C[C@H]1CC[C@@H]2[C@H](COC[C@@H](O)CN2S(=O)(=O)c2cccc(Cl)c2)O1)Nc1ccc(-c2ccccc2)cc1
inactive: [1] | [2] | [3] | [4] | [5] | [6]; [10] -18.4% | [7] | [8]

C[C@@H]1CCCCO[C@H](CN(C)Cc2ccc(C(F)(F)F)cc2)[C@@H](C)CN([C@@H](C)CO)C(=O)c2cc(NS(=O)(=O)c3ccc(Cl)cc3)ccc2O1
inactive: [1] | [2] | [3] | [4] | [5] | [6]; [10] -151% | [7]

COc1ccccc1C#Cc1ccc2c(c1)O[C@H](CN(C)Cc1cccnc1)[C@H](C)CN([C@H](C)CO)S2(=O)=O
inactive: [1] | [2] | [3] | [4] | [5] | [6]; [10] -36.9% | [7] | [8]

C[C@H]1CN([C@@H](C)CO)C(=O)Cc2cc(NC(=O)Nc3ccc4c(c3)OCO4)ccc2O[C@@H]1CN(C)CC1CCCCC1
inactive: [1] | [2] | [3] | [4] | [5] | [6]; [10] -10.1% | [7]

COc1ccc(-c2ccc3c(c2)[C@@H]2[C@@H](CCN2C(=O)NC2CCCCC2)[C@@H](CO)N3C)cc1
inactive: [1] | [2] | [3] | [4] | [5] | [6]; [10] -44.1% [at 9 µM, stronger effect = lower value] | [7]

C[C@H](CO)N1C[C@H](C)[C@H](CN(C)S(=O)(=O)c2ccccc2)OCCCC[C@H](C)Oc2ccc(NS(=O)(=O)c3ccc(Cl)cc3)cc2C1=O
inactive: [1] | [2] | [3] | [4] | [5] | [6]; [10] -18.9% | [7]

Cc1ccccc1-c1ccc2c(c1)O[C@H](CN(C)C(=O)Nc1ccc(C(F)(F)F)cc1)[C@H](C)CN([C@H](C)CO)S2(=O)=O
inactive: [1] | [2] | [3] | [4] | [5] | [6]; [10] -27.3% | [7]

Cc1cc(Sc2nnc(N)s2)c2ccccc2n1
inactive: [1] | [2] | [3] | [4]

C[C@H](CO)N1C[C@H](C)[C@@H](CN(C)Cc2ccc(Cl)c(Cl)c2)OCCCC[C@H](C)Oc2ccc(NS(=O)(=O)c3ccc(F)cc3)cc2C1=O
inactive: [1] | [2] | [3] | [4] | [5] | [6]; [10] -28.3% | [7]

C[C@@H]1CN([C@H](C)CO)C(=O)c2c(c3ccccc3n2C)-c2ccccc2CO[C@H]1CN(C)C(=O)Nc1cccc(C(F)(F)F)c1
inactive: [1] | [2] | [3] | [4] | [5] | [6]; [10] -25.5% [at 16 µM, stronger effect = lower value] | [7] | [8]

C[C@@H]1CN([C@H](C)CO)C(=O)c2cc(NS(=O)(=O)c3ccccc3)ccc2O[C@@H](C)CCCCO[C@H]1CN(C)Cc1ccc(Cl)c(Cl)c1
inactive: [1] | [2] | [3] | [4] | [5] | [6]; [10] 22% [at 0.5 µM, stronger effect = lower value] | [7] | [8]

C[C@H](CO)N1C[C@H](C)[C@H](CN(C)C(=O)c2ccccc2)OCCCC[C@H](C)Oc2ccc(NC(=O)Nc3ccc(C(F)(F)F)cc3)cc2C1=O
inactive: [1] | [2] | [3] | [4] | [5] | [6]; [10] 16.6% [at 0.5 µM, stronger effect = lower value] | [7] | [8]

COc1ccc(CN2[C@H](CO)[C@H]3c4ccccc4NC[C@H]32)cc1
inactive: [1] | [2] | [3] | [4] | [5] | [6]; [10] 26.6% [at 0.5 µM, stronger effect = lower value] | [7] | [8]
